High-throughput results as filed in PubChem BioAssay.
PI4K2A inh: qHTS for small molecular inhibitors of PI4K2A. Phosphatidylinositol 4-kinase type 2-alpha (Homo sapiens), Q9BTU6. purified PI4K2A, ADP-Glo luminescence, 1 h; stronger effect = lower value. activity change, negative = inhibition, % at 76.9 µM. 420,000 compounds, 0.13% hits. AID 1346378, 2018; in the data active means activity change below about -50%; inconclusive means mostly about -30% to -49%;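 further: -100% = wells without enzyme as full effect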
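In this quantitative HTS, ADP production by PI4K2A was quantified luminescently after 1 h at ambient temperature; 100 microM adenosine served as plate-quality control.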
Pin1 inhibitor: qHTS Assay to Find Inhibitors of Pin1; 390,000 compounds, 0.009% hits; Peptidyl-prolyl cis-trans isomerase NIMA-interacting 1 (Homo sapiens), Q13526; Potency, µM (highest dose often 115 µM), without a hit: top-dose activity, negative = inhibition, actives largely listed as inhibitors; Pin1 FP peptide displacement, HiFluor488, 10 min; active means well fitted inhibition curve with a large enough effect in the polarisation, with a control signal flat, not every such curve was filed as active; inconclusive means small, poorly fitted or top-dose-only effect, or effect the other way, or a change in a side signal; inactive means no such curve, though single readings can be large or run the other way; the % refers to the polarisation; further: potency means the concentration at half of the fitted maximal effect
Target sequence (Q13526 whole entry, looked up): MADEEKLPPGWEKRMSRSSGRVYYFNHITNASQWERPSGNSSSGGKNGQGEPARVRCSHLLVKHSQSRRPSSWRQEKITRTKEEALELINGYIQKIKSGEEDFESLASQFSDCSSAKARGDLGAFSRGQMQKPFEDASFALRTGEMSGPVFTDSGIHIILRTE
PI5P4Ka inh: qHTS for Inhibitors of phosphatidylinositol 5-phosphate 4-kinase (PI5P4K); PI5P4Kalpha enzyme, ADP-Glo luminescence, 60 min; stronger effect = lower value; max response, %; 330,000 compounds, 1.2% hits; AID 652105, 2013; active means max response of -50% or lower; inconclusive means between -30% and -50%; inactive means -30% or higher; further: value at the top dose of about 77 µM
Target sequence (P48426 whole entry, looked up): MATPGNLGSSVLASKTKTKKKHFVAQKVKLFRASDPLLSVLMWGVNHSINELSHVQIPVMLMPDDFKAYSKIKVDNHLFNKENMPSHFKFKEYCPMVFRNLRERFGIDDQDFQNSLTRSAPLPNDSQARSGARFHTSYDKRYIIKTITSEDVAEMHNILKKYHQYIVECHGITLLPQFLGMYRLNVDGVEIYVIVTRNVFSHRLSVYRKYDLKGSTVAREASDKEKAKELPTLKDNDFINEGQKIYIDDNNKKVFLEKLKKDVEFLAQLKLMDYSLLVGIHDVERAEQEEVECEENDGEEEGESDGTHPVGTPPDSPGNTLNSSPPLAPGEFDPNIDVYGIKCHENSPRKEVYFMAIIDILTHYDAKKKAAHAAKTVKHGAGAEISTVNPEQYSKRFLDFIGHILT
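PI5P4Kalpha ADP-Glo assay; 5 microM ATP final; 60 min RT reaction; HEPES pH 7.4/EGTA/CHAPS, 5% DMSO; controls lacking substrate or enzyme; luminescent end-point.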
PGK inhibitor: qHTS Assay to Find Inhibitors of Phosphoglycerate Kinase; Potency, µM (doses to about 57.5 µM), without a hit: top-dose activity change, negative = inhibition, usual class: inhibitors; PGK/GAPDH coupled, Kinase-Glo luminescence, 60 min; Phosphoglycerate kinase, glycosomal (Trypanosoma brucei brucei), P07378; 380,000 compounds, 0.043% hits; further: potency means the concentration at half of the fitted maximal effect; nearly all actives have a fitted effect of over 60% in size
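Luminescent ATP detection (Kinase-Glo Plus) follows a 60-minute room-temperature incubation, with wells lacking PGK as controls. Buffer: 100 mM TEA (pH 7.6), 5 mM MgCl2, 0.01% Tween-20. Coupling enzyme GAPDH (100 nM final) supplies unstable 1,3-BPG in-well.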
ADP-Glo counter: qHTS for Inhibitors of PI5P4K: ADP-Glo counter assay | shares compounds with PI5P4Ka inh | ADP-Glo detection counter-screen, luciferase luminescence, no enzyme | Potency, µM (highest dose often 76.9 µM), for inactives: at the top dose activity change, negative = inhibition, most hits filed as inhibitors | 1,100 tested, under 10 active | AID 743285, 2014
The depositor's hits bear a star; i = inactive; ? = inconclusive; . = no result given; [ ] = dose if it differs, or a comment. Many of the other results were omitted from the sample, so hits are more common in it than they were. Unless noted, the call rests on the fitted dose curve; in most records, active means well fitted curve in the direction sought with a large enough effect; inconclusive means small, poorly fitted or top-dose-only effect, or another doubt; inactive means no such curve, though single readings can be large; an effect the other way counts as inactive or inconclusive. Unless noted, on the % scale 0 is the no-effect control and ±100 the full control effect.

SMILES | PI4K2A inh | Pin1 inhibitor | PI5P4Ka inh | PGK inhibitor | ADP-Glo counter
O=[S+]([O-])(c1ccc2nsnc2c1)N1CCN([S+](=O)([O-])c2c(F)cccc2F)CC1 | . | -1% | . | . | .
Cc1ccccc1-c1nn[nH]n1 | -1 | 0% | . | -6% | .
COc1ccc(C2CC(=O)N3CN(c4ccc(C)c(Cl)c4)CSC3=C2C#N)cc1OC (centres undefined) | -2 | 0% | -61* | 5% | 0%
CCOc1ccccc1CNC(=O)CCC(=O)N1CCSc2ccccc21 | 2 | -4% | . | i | .
COc1cccc(CNC(=O)c2ccc3nc(-c4ccccc4)c(-c4ccccc4)nc3c2)c1OC | -1 | 13% | . | 9% | .
O=C(Nc1nnc(-c2ccncc2)o1)c1ccccc1 | -4 | 2% | -84* | -16% | -7%
C#CCOc1c(Cl)cc(/C=C2/C(=O)ON=C2C)cc1OC | 3 | 5% | 0 | 4% | .
COc1ccc(N(C(=O)c2ccccc2)S(=O)(=O)c2cccs2)cc1 | 2 | 9% | -60* | i | 4%
CCCNC(=O)N(C)C[C@@H]1Oc2ncc(-c3ccncc3)cc2C(=O)N([C@H](C)CO)C[C@@H]1C | -21 | . | -56* | i | -4%
Cc1cccc([S+](=O)([O-])NC2CCN(C#N)CC2)c1 | . | 0% | . | . | .
C=CCNC(=O)COC(=O)c1c2c(nc3ccccc13)CCC2 | -15 | ? | -75* | -10% | -4%
CCCCc1nnc(NC(=O)CC(=O)Nc2ccccc2C(=O)O)s1 | 5 | -11% | -61* | 0% | -9%
O=c1c(-c2cc3ccccc3[nH]2)nc2ccccc2n1C(CCc1ccccc1)c1nc2ccccc2[nH]1 (centres undefined) | 8 | . | -6 | . | .
Cc1ccc(C(c2cc(Cl)c3cccnc3c2O)N2CCN(C)CC2)cc1 (centres undefined) | 2 | -2% | -89* | i | 6%
COc1ccc(Br)cc1C1NC(c2ccc3c(c2)OCO3)=CC(c2ccccc2O)N1 (centres undefined) | . | 1% | . | . | .
COC(=O)c1c(NC(=O)CN2C(=O)NC3(CCC(C)CC3)C2=O)sc2c1CCC2 (centres undefined) | -8 | 5% | 4 | 1% | .
O=C(COCc1cc(-c2cccs2)on1)NCc1ccc(Cl)cc1 | 4 | -4% | . | -1% | .
NC(=O)C1CCN(c2nccc(-c3ccc4c(c3)OCCCO4)n2)CC1 | . | 0% | . | . | .
COc1ccc(N2CSC3=C(C#N)C(c4ccc(OC)c(OC)c4)CC(=O)N3C2)c(OC)c1 (centres undefined) | -4 | 36% | -53* | -5% | -18%
N#Cc1c(NC(=O)CSc2ncnc3sccc23)oc(-c2ccco2)c1-c1ccco1 | -27 | ? | -79* | 5% | 4%
COc1ccc(-c2ccc3ncnc(NCCc4cnc[nH]4)c3c2)cc1OC | . | 3% | . | . | .
COc1cc(-c2cnc3c(NC=O)cc(-c4ccccc4)cn23)cc(OC)c1OC | -4 | . | -16 | . | .
O=C(COC(=O)c1cc(-c2ccco2)nc2ccccc12)NCc1ccccc1 | 1 | 49% | ? | -2% | .
O=c1[nH]c2cnccc2n1-c1ccccc1 | 1 | -5% | 2 | -2% | .
NC(=O)c1ccsc1NC(=O)COC(=O)CNC(=O)c1ccc(F)cc1 | 14 | ? | -51* | 0% | 2%
SMILES | PI4K2A inh | Pin1 inhibitor | PI5P4Ka inh | PGK inhibitor | ADP-Glo counter
CC(=O)c1ccc(N2CCN(C(=O)Nc3cn(CC(C)C)c(=O)c4ccccc34)CC2)cc1 | -22 | -13% | . | -6% | .
O=C1N=c2ccccc2=C1c1sc(Nc2cccc(O)c2)nc1O | 1 | ? | ? | -10% | .
CC(=O)Oc1ccc(C(=O)Nc2cccc(C(=O)Nc3ccccc3C(=O)O)c2)cc1 | -5 | 9% | -51* | -11% | 3%
O=C(Nc1ccc2c(c1)OCCO2)c1ccccc1F | -21 | -5% | -52* | -23% | -24%
O=C(CSc1ccsc1[N+](=O)[O-])N1CCCCCC1 | -8 | 1% | -14 | -18% | .
CCOc1ccccc1NC(=O)CSc1nc2nc(-c3cccs3)cc(C(F)(F)F)c2c(=O)[nH]1 | 2 | 38% | ? | -9% | .
Cc1cccc2cc3c(N)c(C#N)sc3nc12 | 4 | ? | 6 | -9% | .
COc1ccc(NC(=O)N[C@H]2CC[C@@H](CC(=O)NC3CCC3)O[C@@H]2CO)cc1 | -4 | . | 0 | . | .
N#CC1=C2SCN(Cc3ccco3)CN2C(=O)CC1c1ccccc1F (centres undefined) | 2 | -8% | . | -4% | .
CCCCC1Cc2[nH][nH]c(=O)c2C(c2ccc(Cl)cc2)O1 (centres undefined) | -10 | . | -6 | . | .
c1ccc(-c2cc3nc(NCc4cccs4)nc(NCc4ccc5occc5c4)c3s2)cc1 | -4 | . | . | . | -7%
CCOC(=O)[C@]12CCCC=C1N(Cc1ccccc1)C(=O)[C@H](CC(=O)NCCCOC)C2 | 0 | . | -57* | . | -1%
O=C(CSc1nc2[nH]c(=O)cc(O)c2s1)Nc1ccc(Br)cc1 | -1 | -3% | -52* | -14% | -1%
COc1ccc(-c2nnc(C)c3nocc23)cc1 | ? | ? | -66* | . | -10%
O=C1CCCC2=C1C1(CCOCC1)N=C(Nc1nc3ccccc3o1)N2 | . | -20% | . | . | .
CC(=O)Nc1ccc(NC(=S)Nc2ccc(Br)cc2)cc1 | 5 | ? | -75* | -2% | -3%
CCN(CC(=O)NC(C)(C)C)Cc1cc(=O)n2c(-c3ccccc3)csc2n1 | -8 | -2% | -74* | 0% | 3%
CNC(=O)c1ccc2nc(-c3cccc(C)c3)c(-c3cccc(C)c3)nc2c1 | . | 8% | . | . | .
NS(=O)(=O)c1ccc(NC(=O)c2ccc(S(=O)(=O)N3CCc4ccccc43)cc2)cc1 | 0 | 17% | -66* | -5% | -3%
Cc1cc(C)cc(-n2cccc2/C=C2/C(=N)N3C(=NC2=O)SN=C3S(C)(=O)=O)c1 | -1 | 1% | ? | -3% | .
CN1CCN(C2=C(Cl)C(=O)N(C3CCCCC3)C2=O)CC1 | 2 | ? | . | i | .
CC(NC(=O)c1cc2ccccc2oc1=O)c1ccccc1 (centres undefined) | -5 | 7% | 1 | -7% | .
O=C(OCc1nnc(-c2ccccc2)o1)c1ccc(S(=O)(=O)NCc2ccco2)cc1 | -13 | -7% | -54* | 0% | -3%
Cn1sc2ccccc2c1=O | -1 | . | ? | -7% | .
Cc1cccc(S(=O)(=O)NC(=O)C2(C)CCN2C(=O)Cc2cc(F)ccc2F)c1 (centres undefined) | -5 | . | -73* | . | -8%
CN(C)S(=O)(=O)c1cccc(NC(=O)CSc2nnnn2-c2ccccc2)c1 | -1 | -2% | 2 | -6% | .
Cc1ccc(-c2onc3ccc(C(=O)O)cc23)cc1 | -1 | 15% | -52* | -4% | 1%
